Screening results: PubChem BioAssay, several laboratories
Shown are actives, neighbours in structure and some others; about 3.2% of the full set was active somewhere.
rCAG binder: molecules binding r(CAG) RNA repeats | r(CAG) RNA repeat, TO-PRO-1 dye displacement fluorescence | 370,000 compounds, 1.3% hits | inhibition, % at 3 µM;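 active means inhibition above the plate cutoff, the mean of all test compounds on that plate plus 3 SD, cut at about 35% in these data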;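 further: 0% = DMSO alone and 100% = 100 µM mitoxantrone as full dye displacement; higher means more dye released from RNA so lower well fluorescence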
DAGLB inh: diacylglycerol lipase beta (human) inhibition. Q8NCG7. HEK293T DAGLB membrane lysate, EnzChek fluorogenic substrate. inhibition, % at 5.17 µM. 340,000 compounds, 0.059% hits. AID 504411; in the data active means inhibition above about 34%;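 further: 0% = enzyme with vehicle and 100% = wells lacking enzyme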
DSG3 Ab inh: blocks pemphigus antibody binding to human desmoglein-3. P32926. DSG3-coupled beads, scFv-anti-DSG3-GFP binding, flow cytometry; hits give low values. binding (percent of control), % at 10 µM. 310,000 compounds, 0.48% hits;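 active means binding more than 3 SD below its plate's average and above zero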;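 further: hits lower antibody fragment binding to DSG3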
Target sequence (P32926 whole entry, looked up, the tested form may be a part): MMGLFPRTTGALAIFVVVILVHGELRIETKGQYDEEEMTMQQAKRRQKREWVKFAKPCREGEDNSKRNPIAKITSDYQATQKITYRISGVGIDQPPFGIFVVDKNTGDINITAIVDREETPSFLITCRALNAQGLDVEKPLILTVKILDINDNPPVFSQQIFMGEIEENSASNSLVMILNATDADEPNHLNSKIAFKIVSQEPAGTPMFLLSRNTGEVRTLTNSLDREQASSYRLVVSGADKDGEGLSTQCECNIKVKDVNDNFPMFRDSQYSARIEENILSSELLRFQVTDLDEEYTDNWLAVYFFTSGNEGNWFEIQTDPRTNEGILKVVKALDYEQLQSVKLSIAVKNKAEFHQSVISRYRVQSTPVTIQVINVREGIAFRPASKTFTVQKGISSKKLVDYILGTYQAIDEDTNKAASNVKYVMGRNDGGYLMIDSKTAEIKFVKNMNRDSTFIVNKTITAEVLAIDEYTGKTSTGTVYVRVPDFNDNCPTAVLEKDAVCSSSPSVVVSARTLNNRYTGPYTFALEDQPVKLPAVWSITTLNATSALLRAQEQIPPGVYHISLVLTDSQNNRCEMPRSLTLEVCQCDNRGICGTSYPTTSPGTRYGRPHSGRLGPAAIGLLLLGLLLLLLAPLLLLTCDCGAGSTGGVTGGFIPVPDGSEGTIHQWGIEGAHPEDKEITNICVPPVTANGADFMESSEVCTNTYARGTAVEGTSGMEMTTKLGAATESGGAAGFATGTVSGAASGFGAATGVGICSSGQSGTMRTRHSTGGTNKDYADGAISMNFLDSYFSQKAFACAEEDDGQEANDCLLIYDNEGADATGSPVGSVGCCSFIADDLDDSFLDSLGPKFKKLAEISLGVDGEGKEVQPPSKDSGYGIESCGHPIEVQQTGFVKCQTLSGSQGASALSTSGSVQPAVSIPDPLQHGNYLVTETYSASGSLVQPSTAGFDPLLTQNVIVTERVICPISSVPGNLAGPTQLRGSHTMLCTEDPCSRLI
MsrA act: activators of bovine methionine sulfoxide reductase A. activation, % at 10.6 µM. 360,000 compounds, 0.3% hits. purified bovine MsrA, absorbance read-out. AID 602163; in the data active means activation above about 7.5%;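 further: 0% = vehicle and 100% = reference activator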
NadD inh: NadD (S. aureus) enzyme inhibition; purified NadD enzyme, colorimetric absorbance read-out; inhibition, % at 20 µM; 360,000 compounds, 0.78% hits; AID 602399; in the data active means inhibition above about 26%
MsrA inh: inhibitors of bovine MsrA; purified bovine MsrA, absorbance read-out; inhibition, % at 15.5 µM; 360,000 compounds, 0.75% hits; AID 651718; in the data active means inhibition above about 4.5%;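 further: 0% = vehicle wells with enzyme and 100% = reference inhibitor wells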
NadD conf: confirmation of Staphylococcus aureus NadD inhibitors | shares compounds with NadD inh | purified S. aureus NadD, colorimetric enzyme assay | inhibition, % at 20 µM | 2,000 compounds, 13% hits; in the data active means inhibition mostly above about 42%, no sharp cut-off; inactive means mostly below about 42%
* marks the source's active call; other numbers are inactive results; ? = inconclusive; . = no result shown.

SMILES | rCAG binder | DAGLB inh | DSG3 Ab inh | MsrA act | NadD inh | MsrA inh | NadD conf
Cn1c(CC(=O)NNC(=O)c2cccnc2)nc2ccccc21 | 3 | -1 | 98 | -7 | -4 | -1 | .
CC(C)C[C@@H](CN1CCC[C@H]1CN1C(=O)C(=O)NC[C@@H]1Cc1ccccc1)N1C[C@H](Cc2ccccc2)N(CC2CCCCCC2)C(=O)C1=O | 7 | . | . | 2 | 40* | 0 | 25
CCOc1ccccc1N1CCN(S(=O)(=O)c2ccc3c4c(cccc24)C(=O)N3)CC1 | 37* | 3 | 105 | -3 | 30* | 1 | 30
CC(C)c1cc(C(C)C)c(S(=O)(=O)N2CCCC(C(=O)NCc3cccs3)C2)c(C(C)C)c1 (stereo not drawn) | 5 | . | . | . | . | . | .
Cc1nnc(SCC(=O)Nc2nsc(-c3ccccc3)n2)s1 | -2 | -1 | 100 | -1 | -8 | 1 | .
COc1ccc(/C=N/NC(=O)c2cc(-c3ccc(C)cc3C)nc3ccccc23)cc1COC(C)=O | 10 | -4 | . | -2 | 38* | 3 | -3
COc1ccc(Cl)cc1NC(=S)NNC(=O)c1cccnc1 | 27 | 7 | 97 | -3 | 1 | 1 | .
Cc1cc(-c2csc(NC(=O)c3ccccc3C(F)(F)F)n2)c(C)n1Cc1ccccc1 | 19 | 5 | 100 | -3 | 33* | 2 | 20
Cc1ccccc1C1C(C#N)=C2N=C(N)c3c(sc4c3CCCCC4)N2C2=C1C(=O)CCC2 (stereo not drawn) | . | 3 | . | -2 | 43* | . | 40
Cc1ccc2nc3c(cc(S(=O)(=O)c4ccccc4)c(=N)n3Cc3ccco3)c(=O)n2c1 | 25 | 5 | 90 | -8 | 31* | 2 | 22
C[C@H](NC(=O)OCc1ccccc1)P(=O)(O)O | 0 | . | . | . | . | . | .
Cc1onc(-c2ccccc2)c1C(=O)OCc1nnc(-c2ccc([N+](=O)[O-])cc2)o1 | 6 | 2 | 106 | 0 | -2 | 1 | .
CC(C)OCCCn1c(=N)c(C(N)=S)cc2c(=O)n3ccccc3nc21 | 2 | 1 | ? | 1 | 26* | 2 | 9
O=C(COc1ccc(-c2ccccc2)cc1)N/N=C/c1cc(O)ccc1Br | 24 | -10 | 80 | -9 | 31* | 0 | 29
COc1ccc(/C=N/NC(=O)c2ccn[nH]2)cc1COc1ccc([N+](=O)[O-])c(C)c1 | 12 | . | 109 | -1 | 31* | 2 | 22
COc1ccc(N(CC(=O)N/N=C/c2ccc(-c3ccc([N+](=O)[O-])cc3)o2)S(=O)(=O)c2ccc(C)cc2)cc1 | 7 | 1 | 103 | 2 | 42* | 0 | 5
CC(C)c1ccc(/C=C2\SC(=O)N(CC(=O)NCCCn3ccnc3)C2=O)cc1 | 0 | -2 | 111 | -2 | 34* | 2 | -5
O=C(O)c1cccc(Nc2ccc([N+](=O)[O-])cn2)c1 | 0 | -3 | 107 | -5 | -1 | 2 | .
CCC(C(=O)N1CCN(S(C)(=O)=O)CC1)c1ccccc1 (stereo not drawn) | -5 | -1 | 105 | -1 | -3 | 0 | .
CCOC(=O)c1sc(=NC(=O)c2cccs2)n(C)c1C | -1 | -4 | 107 | -14 | -4 | 0 | .
Cc1ccccc1CS(=O)(=O)Cc1ccc(C(=O)Nc2ccccc2C)o1 | 2 | . | . | . | . | . | .
COc1ccc2nc(/C(C#N)=C\c3ccc(Oc4ccc([N+](=O)[O-])cn4)cc3)[nH]c2c1 | 9 | 31 | 106 | -5 | 35* | 0 | 9
COc1ccc(N/C(N)=N/c2nc(CSc3ccc(Cl)cc3)cc(=O)[nH]2)cc1 | 4 | 1 | 103 | -1 | 5 | 0 | .
Cc1noc(/C=C/c2ccco2)c1S(=O)(=O)N1CCC(C(=O)NC(C)c2ccccc2)CC1 (stereo not drawn) | 20 | 0 | 103 | -7 | 8 | 3 | .
CCN(c1cc(C)cc(C)c1)S(=O)(=O)c1nnc(NC(=O)C(C)C)s1 | 5 | 4 | 105 | -2 | -10 | -1 | .
CCC(=O)N1CCC(C)(C(=O)Nc2ccc3c(c2)OCCO3)C1 (stereo not drawn) | 1 | . | . | -4 | -2 | 0 | .
COc1ccc(/C=C(\NC(=O)c2ccc(OC)cc2)C(=O)Nc2cccc(C(=O)O)c2)cc1 | 18 | -1 | 98 | -2 | 4 | 4 | .
